Source: PubChem BioAssay
The list is not random: actives were taken first. Their share in the collection is about 7.6%.
VP16 counter: VP16 counterscreen qHTS for inhibitors of ROR gamma transcriptional activity. Drosophila S2 Gal4-VP16 UAS-luciferase, luminescence, 20 h. AID 2546, 2010. 3.5% of 310,000 active. Potency, µM (titrated, usually from 53.6 µM), for the others: top-dose activity, negative = inhibition, usual class: inhibitors;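 further: Gal4-VP16 expression switched on by copper sulfate through the metallothionein promoter; potency means the concentration at half of the fitted maximal effect; on the % scale 0 is the no-effect control and ±100 the full control effect; nearly all actives have a fitted effect of over 50% in size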
Giardia kill: Small Molecules that selectively kill Giardia lamblia: qHTS. Giardia lamblia trophozoite viability. activity change, % at 7.66 µM, hits read low. 0.15% of 340,000 active; in the data active means activity change below about -80%; inconclusive means between about -30% and that limit;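 further: parasites exposed to compound for two days anaerobically before the ATP read; on the % scale 0 is the no-effect control and ±100 the full control effect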
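Media and compound were dispensed first, then trophozoites at 100 cells/well; plates sat 48 hrs at 37 deg C without oxygen before ATP luminescence reagent was added and read after 15-30 min at room temperature.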
BRCA1 expr act: qHTS Assay to Identify Small Molecule Activators of BRCA1 Expression; MCF7-BRCA1-FFLuc reporter, luminescence, 48 h; response scale: scaled: vehicle 0%, 10 µM genistein 100%; 1.1% of 380,000 active; AID 624202, 2012; Potency, µM (series often up to 46.1 µM), for the others: at the highest dose activation, actives largely listed as activators; further: potency means the concentration at half of the fitted maximal effect; nearly all actives have a fitted effect of over 80% in size
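MCF7-BRCA1-FFLuc, 2000 cells/well; 2 h attach, 37 °C/5% CO2; compound 48 h; luciferase substrate 15 min; luminescence end-point. Norm. to genistein 10 microM max activation and DMSO; concentration-response curves fitted.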
ELG1 DNA repair: qHTS screen for small molecules that inhibit ELG1-dependent DNA repair in human embryonic kidney (HEK293T) cells expressing luciferase-tagged ELG1 | HEK293T ELG1-luciferase reporter, luminescence, 16 h; DNA damage induced by 5-fluorouridine | Potency, µM (highest dose often 46.1 µM), inactives show at the highest dose activity change, negative = inhibition, most hits filed as inhibitors | 2.3% of 330,000 active | AID 504467, 2011; further: potency means the concentration at half of the fitted maximal effect; on the % scale 0 is the no-effect control and ±100 the full control effect; nearly all actives have a fitted effect of over 55% in size
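In this reporter screen, reduction of luminescence relative to DMSO vehicle indicated activity. Compounds and 5-fluorouridine were added together to 2,000 cells per well, incubated for 16 hr at 37 °C, then developed with ONE-Glo.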
p53 reactivation: qHTS assay for re-activators of p53 using a Luc reporter; H1299 p53-A138V BP100-luciferase reporter, luminescence, 24 h; Potency, µM (top dose mostly 92.2 µM), for the others: at the highest dose activity change, positive = activation, hits mostly activators; 0.063% of 320,000 active; AID 504706, 2011; further: potency means the concentration at half of the fitted maximal effect; % of control where 0% means no effect; nearly all actives have a fitted effect of over 45% in size
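p53-null H1299 cells stably carrying temperature-sensitive p53-A138V and a BP100-luciferase reporter were pinned with compounds (4-point, 1:5 series) and held 24 hrs at 37 deg C. Luminescence was read 10 min after detection reagent.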
RORgamma inh: qHTS for inhibitors of ROR gamma transcriptional activity; Nuclear receptor ROR-gamma (Mus musculus), P51450; Drosophila S2 Gal4-RORgamma UAS-luciferase reporter, 20 h; Potency, µM (top dose mostly 53.6 µM), without a hit: at the top dose activity change, negative = inhibition, usual class: inhibitors; AID 2551, 2010; 5.4% of 310,000 active; further: potency means the concentration at half of the fitted maximal effect; on the % scale 0 is the no-effect control and ±100 the full control effect; nearly all actives have a fitted effect of over 60% in size
Target sequence (P51450 whole entry, looked up, the tested form may be a part): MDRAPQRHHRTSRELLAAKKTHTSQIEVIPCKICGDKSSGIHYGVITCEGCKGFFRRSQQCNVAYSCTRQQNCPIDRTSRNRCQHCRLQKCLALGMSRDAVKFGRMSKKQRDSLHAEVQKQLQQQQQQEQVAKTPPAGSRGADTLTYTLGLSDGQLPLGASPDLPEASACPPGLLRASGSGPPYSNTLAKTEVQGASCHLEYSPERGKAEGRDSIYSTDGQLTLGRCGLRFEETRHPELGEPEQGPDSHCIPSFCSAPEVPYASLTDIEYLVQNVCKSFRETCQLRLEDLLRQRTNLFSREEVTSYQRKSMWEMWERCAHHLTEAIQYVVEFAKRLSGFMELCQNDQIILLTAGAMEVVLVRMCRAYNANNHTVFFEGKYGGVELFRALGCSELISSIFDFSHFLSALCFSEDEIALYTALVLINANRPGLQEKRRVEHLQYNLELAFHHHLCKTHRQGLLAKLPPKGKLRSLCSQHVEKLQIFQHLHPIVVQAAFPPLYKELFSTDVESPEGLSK
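Drosophila S2 cells stably expressing Gal4-DBD/mouse RORγ fusion under metallothionein promoter plus UAS-luciferase; compound 1 h, then 700 uM CuSO4 induction for 20 h at ambient temperature; inhibition read as reduced luminescence.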
* marks the source's active call; other numbers are inactive results; u = inconclusive; x = not tested or not shown; [ ] = another dose, or the depositor's remark. Unless noted, the call rests on the fitted dose curve; in most records, active means well fitted curve in the direction sought with a large enough effect; inconclusive means small, poorly fitted or top-dose-only effect, or another doubt; inactive means no such curve, though single readings can be large; an effect the other way counts as inactive or inconclusive.

SMILES | VP16 counter | Giardia kill | BRCA1 expr act | ELG1 DNA repair | p53 reactivation | RORgamma inh
CCCCn1c(SCC(=O)N2CCCCC2C)nc2cc(S(N)(=O)=O)ccc21 (stereo not drawn) | 0.9% | 1.9 | -26.2% | -13.5% | -18.2% | 4.8%
CN(C)C(=O)CCc1ccc2c3c([nH]c2c1)[C@]1(CCC2CCCC2)[C@@H](C(=O)N2CCOCC2)C[C@H](CC(=O)NCC24CC5CC(CC(C5)C2)C4)C(=O)N1CC3 | x | 6.6 | -23.5% | u | -4.1% | x
CCOC(=O)c1ccc(N/C=C\C(=O)c2cccc(OC)c2)cc1 | -15.0% | -11.1 | 3.55µM* | u | u | -11.8%
C=CCn1c(-c2c(C)nc3cc(C)ccn23)n[nH]c1=S | u | -8.2 | 7.7% | -2.7% | -4.5% | u
Cc1c(C=O)c2ccccn2c1C(=O)c1ccccc1Cl | -5.0% | -10.7 | -30.9% | u | 1.6% | 7.6%
CCNC(=S)N/N=C(\C)c1ccc(N2CCOCC2)cc1 | 3.55µM* | 2.7 | 9.9% | -5.1% | -1.3% | 2.51µM*
O=C(Nc1ccccc1N1CCOCC1)c1ccc2c(c1)OCCO2 | u | -2.8 | 3.0% | 3.2% | -20.3% | -3.5%
COC(=O)CNC(=O)[C@@]1(Cc2ccccc2)C=C[C@@H](C)N1C(=O)c1ccccc1 | u | x | x | x | x | 16.9%
Cc1ccc2nc(NC(=O)CN3CCOCC3)sc2c1 | -2.9% | -14.5 | 3.55µM* | u | u | 43.9%
COc1ccc(-n2nc(C(=O)NCC(=O)N3CCCC(C)C3)c3ccccc3c2=O)cc1Cl (stereo not drawn) | 3.1% | -8.3 | 48.0% | u | 16.2% | 5.3%
COc1ccc([C@H]2CC(=O)C=C(/C=C/Cc3ccccc3)C2)cc1 | x | -14.4 | -54.2% | -5.3% | 19.0% | x
COc1cc2c(cc1OC)C(=S)NC(C)(C)C2 | u | -3.8 | -1.6% | 6.6% | -0.2% | 20µM*
COc1ccc(-c2cc(C(=O)N3CCCCCC3)c3ccccc3n2)c(OC)c1 | 1.2% | -3.4 | -23.8% | u | 0.5% | -1.3%
CC1(C)Cc2c(c(N3CCCCC3)[nH]c(=S)c2C#N)CS1 | -3.9% | 9.6 | -20.5% | -6.3% | -6.8% | -0.4%
CC(C)c1ccc(NC(=O)CCNS(=O)(=O)c2ccc3[nH]c(=O)oc3c2)cc1 | 3.5% | -2.9 | -9.0% | 13.9% | -6.9% | -1.4%
O=C(c1cn(-c2ccccc2)nc1-c1ccncc1)n1nnc2ccccc21 | x | 6.8 | -12.1% | x | x | x
COc1ccc(C(=O)Nc2ccc(N3CCN(C)CC3)cc2)cc1[N+](=O)[O-] | 3.1% | -6.1 | -1.1% | -0.5% | -1.8% | 0.6%
COc1cccc(-c2nc(CS(=O)(=O)CC(=O)Nc3cc(F)ccc3F)c(C)o2)c1 | 6.2% | -4.7 | 12.6% | 18.3µM* | 4.0% | -14.8%
C=CCNC(=O)C1CC(=O)N(c2ccc(OCC(=O)Nc3ccccc3)cc2)C1 (stereo not drawn) | 2.1% | 0.8 | u | u | u | -18.9%
O=C(Nc1ccc(N2CCN(C(=O)c3ccccc3F)CC2)cc1)c1cncc(Br)c1 | -3.1% | -10.5 | -30.0% | 3.66µM* | -40.7% | 42.7%
COc1cc(C(=O)NNC(=O)COc2ccc(Br)cc2)ccc1OCC(=O)N1CCOCC1 | x | 17.6 | 1.7% | x | x | x
CCCCn1c(N)c(N(CCOC)C(=O)CSCc2ccc(C)cc2)c(=O)[nH]c1=O | x | 6.7 | 4.1% | 1.0% | -2.1% | x
COc1ccc(CNC(=O)c2cc(-c3ccncc3)nc3c(C)cc(C)cc23)cc1OC | u | -10.0 | -5.8% | 23.1µM* | 9.8% | u
COc1ccc(C(=O)Nc2ccc(N3CCCCC3)cc2)cc1Br | -15.1% | -9.4 | 3.55µM* | u | 24.0% | 30.8%
O=C(Nc1cccc(S(=O)(=O)NC2=NCCCCC2)c1)c1cc(-c2ccccc2Cl)nc2ccccc12 | 5.9% | 9.5 | -40.7% | 23.1µM* | -11.9% | 1.7%
SMILES | VP16 counter | Giardia kill | BRCA1 expr act | ELG1 DNA repair | p53 reactivation | RORgamma inh
O=C(Nc1cccc(C(=O)N2CCN(Cc3ccccc3)CC2)c1)c1ccccc1 | -13.8% | -4.4 | -5.5% | 20.6µM* | -5.1% | u
CCc1nnc(NC(=O)C23CC4CC(CC(C4)C2)C3)s1 | 7.1% | 6.7 | 11.2µM* | u | u | u
O=C(NNC(=S)NC1CCCCC1)c1ccccc1Br | u | 8.7 | 33.4% | 18.3% | 3.5% | 1.12µM*
O=C(C1CCN(S(=O)(=O)c2cccc3nsnc23)CC1)N1CCc2ccccc21 | -2.6% | -13.5 | -21.5% | u | 2.4% | 30.1%
Cc1ccccc1CN(C)C(=O)COC(=O)c1ccc2[nH]c(C)c(C)c2c1 | x | -5.3 | -26.2% | 25.9µM* | 11.7% | x
COc1ccc(C(=O)NC(=S)Nc2ccc(N3CCN(C(C)=O)CC3)cc2)cc1[N+](=O)[O-] | 17.8µM* | -9.8 | -15.8% | -27.5% | -1.9% | u
S=c1[nH]nc(-c2ccc(Cl)cc2Cl)n1-c1ccccc1 | u | -22.7 | 13.5% | u | x | 11.2%[1.91 µM]
Cn1c2ccccc2c2nnc(SCC(=O)NC3CC3)nc21 | 1.3% | 3.8 | -1.0% | 6.9% | -3.8% | -20.8%
CCNc1nc(NCC)nc(N/N=C/c2ccc(OC)cc2)n1 | -24.9% | 2.4 | 4.3% | 4.8% | -3.4% | 11.2µM*
Nc1nc2ccc(C(=O)N3CCCCC3)cc2s1 | 0.7% | 6.5 | -1.9% | -2.2% | 0.3% | 2.7%
COc1ccccc1N1CCN(C(=O)c2cc3c(=O)n(C)c4ccccc4c3n2C)CC1 | -0.4% | 43.9 | 0.6% | 16.4µM* | 1.5% | 12.2%
CCn1c(C)nc2cc(C(=O)NNC(=S)Nc3ccc(F)cc3)ccc21 | -20.8% | 6.5 | 10µM* | u | 10.0% | -19.8%
CC1(C(=O)O)C=CC2(CCCCC2)N1C(=O)c1ccccc1 (stereo not drawn) | 10.5% | -1.8 | -1.7% | 1.0% | -1.3% | 0.5%
COc1cccc(NC(=O)Nc2cc(C(=O)O)ccc2C)c1 | -6.6% | 19.5 | 1.6% | 4.7% | 1.1% | 4.3%
S=C(Nc1ccc(Cl)cc1)N1CCCCC1 | u | -18.2 | 42.1% | 29.6% | 29.2% | 10µM*
O=C(NC(=S)N1CCCC1)c1cccc([N+](=O)[O-])c1 | 0.708µM* | 9.0 | 16.3% | 1.3% | u | 2µM*
CC(C)(C)C(=O)NC(=S)Nc1ccccn1 | u | 3.1 | 38.7% | u | -1.2% | 12.6µM*
N#C[C@H]1[C@H](c2ccccc2)[C@](C#N)(C(=O)c2ccccc2)[C@@H]2C=Cc3ccccc3N21 | -9.7% | x | x | 12.6µM* | -10.6% | 23.8%
